Screening data deposited in PubChem BioAssay by Buhrlage Lab, Dana-Farber Cancer Institute and Novartis Institutes for BioMedical Research (Cambridge, Mass).
This is a sample that favours compounds with a hit; in the whole collection about 12% have one here.
USP17 inh – inhibitors of human USP17 deubiquitinase. inhibition, % at 50 µM. AID 1645855. purified USP17, Ub-rhodamine cleavage fluorescence, 3 h. A8MUK1. 6.5% of 47,000 active
UCHL1 inh – blocks human UCHL1 ubiquitin-rhodamine cleavage; purified UCHL1, Ub-rhodamine cleavage fluorescence; P09936; 0.2% of 47,000 active; inhibition, % at 20 µM; AID 1645859
USP7 block – blocks human USP7 ubiquitin-rhodamine cleavage; purified USP7, Ub-rhodamine cleavage fluorescence; inhibition, % at 20 µM; 0.3% of 47,000 active; AID 1645854
USP8 block – inhibitors of human USP8 deubiquitinase | inhibition, % at 20 µM | purified USP8, Ub-rhodamine cleavage fluorescence, 30 min | AID 1645853 | 4.2% of 47,000 active | P40818
USP10 inh – inhibitors of human USP10 deubiquitinase; inhibition, % at 20 µM; AID 1645856; purified USP10, Ub-rhodamine fluorescence, 60 min; 1.1% of 47,000 active
USP30 block – blocks human USP30 ubiquitin-rhodamine cleavage; Q70CQ3; purified USP30, Ub-rhodamine cleavage fluorescence; inhibition, % at 25 µM; 5.3% of 47,000 active; AID 1645860
Target sequence (Q70CQ3 whole entry, looked up): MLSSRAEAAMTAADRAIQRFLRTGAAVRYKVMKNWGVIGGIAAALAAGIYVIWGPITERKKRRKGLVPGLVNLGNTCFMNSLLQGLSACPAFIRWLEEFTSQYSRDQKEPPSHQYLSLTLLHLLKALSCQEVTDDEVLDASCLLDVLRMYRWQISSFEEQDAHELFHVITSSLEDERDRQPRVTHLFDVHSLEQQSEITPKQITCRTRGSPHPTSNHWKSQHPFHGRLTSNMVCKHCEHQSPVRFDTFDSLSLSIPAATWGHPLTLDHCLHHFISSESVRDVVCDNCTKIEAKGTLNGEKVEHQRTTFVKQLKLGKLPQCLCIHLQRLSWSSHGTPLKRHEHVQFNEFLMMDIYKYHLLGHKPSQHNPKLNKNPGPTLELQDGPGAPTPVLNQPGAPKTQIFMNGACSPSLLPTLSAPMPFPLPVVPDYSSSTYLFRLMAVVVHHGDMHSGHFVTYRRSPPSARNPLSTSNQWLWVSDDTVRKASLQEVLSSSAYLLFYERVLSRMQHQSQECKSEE
Of the large screens only hits and unclear results are named; the others gave an inactive call. No stated cut-off is given here; in the data, active means inhibition above about 30%; inactive means the rest.

CN(C)c1cncc(C2CCCN2C(=O)C2CN(S(C)(=O)=O)C2)n1 (centres undefined)	none
CCOc1ccc(NC(=O)CSC2=NC3(CCCC3)Nc3ccccc32)cc1	USP17 inh 30
Cc1ccc(Cn2c(CCNC(=O)c3ccc(Cl)cc3)nc3ccccc32)cc1	USP17 inh 68, USP30 block 52
O=C(Cc1ccc(F)cc1)N1CCC2(CC1)NCCc1[nH]cnc12	USP8 block 38.5
CC(C)C12CN3CC(C(C)C)(CN(C1)C3[C@@H](O)[C@H](O)[C@H](O)[C@@H](O)CO)C2=O (some centres undefined)	USP30 block 30
O=c1ncn(Cc2ccc3c(c2)OCO3)cc1-c1ncc(C(F)(F)F)cc1Cl	USP17 inh 51, USP30 block 46
NC(=O)c1nc(-c2ccc(OCc3ccccc3)cc2)nc2c1[nH]c(=O)n2-c1ccccc1	none
CCCNC(=O)c1nnn(-c2cccc3c2CCN(CC2CC2)C3)c1C	none
O=C(c1[nH]nc2c1COc1ccccc1-2)N1CCN(c2ccccn2)CC1	USP8 block 50
CCCCNc1ccc(S(=O)(=O)N2CCCC2)cc1NC(=O)c1cccc(Cl)c1	none
CCN(c1ccc(NC(=O)CN2C(=O)NC3(CCCCC3)C2=O)cc1)C(C)C	none
COC1=C2CC(C)CC(OC)C(O)C(C)/C=C(\C)C(OC(N)=O)C(OC)/C=C\C=C(/C)C(=O)NC(=CC1=O)C2=O (centres undefined)	none
Cc1ccc(S(=O)(=O)Nc2cccc(-c3nc4cccnc4s3)c2)cc1C	USP30 block 47
CCCCOc1cccc(C(=O)Nc2nc3ccc(S(C)(=O)=O)cc3s2)c1	USP30 block 36
CCNc1nc(SCc2ccc(C)cc2)nc2c1CCCC2	USP30 block 38.8
Cc1ccc(CNC(=O)CCc2nnc3c(=O)n(-c4cc(C)cc(C)c4)ccn23)cc1	none
O=C(CCn1cnc2ccccc21)N1CCN(c2ccc(F)cc2)CC1	none
CC(C)NC(=O)N1CCCCCC1C1CCN(c2ncccn2)CC1 (centres undefined)	none
O=C(/C=C/c1ccc(Cl)c(Cl)c1)Nc1ccc(N2CCOCC2)cc1	none
Cc1ccc(NC(=O)CCc2nnc3c(=O)n(-c4ccc(C)c(C)c4)ccn23)cc1	none
CC(=O)N1CCCC(c2nc(N3CCOCC3)ncc2-c2cccnc2)C1 (centres undefined)	USP30 block 37
CCSc1ncc2c(=O)n(CC(=O)Nc3c(C)cccc3CC)cnc2n1	none
CN(c1ccccc1)S(=O)(=O)c1ccc(Cl)c(C(=O)N2CCCc3ccccc32)c1	none
CC1=CC(=O)C(C2=C(O)C(=O)C(C)=CC2=O)=C(O)C1=O	USP17 inh 94, USP8 block 32
CCOC(=O)c1ccccc1NC(=O)CSc1ccc2nnc(CCNS(=O)(=O)c3ccc(C)cc3)n2n1	USP30 block 31
CCOc1ccc(Nc2cc(C(=O)NCCC3=CCCCC3)c3ccccc3n2)cc1	USP17 inh 44, USP30 block 32
CCN(C(=O)c1ccc(N)nc1)[C@H]1CCO[C@@H](c2cccc(-c3cc(F)cc(F)c3)c2)C1	none
CCc1ccc(C(=O)N2CC(C(=O)NC)C3(CCOCC3)C2)cc1 (centres undefined)	none
O=C(NCC(O)COc1ccc([N+](=O)[O-])cc1)Nc1ccccc1 (centres undefined)	none
O=c1c(S(=O)(=O)c2cc(F)cc(F)c2)c[nH]c2cc(Cl)ccc12	USP17 inh 52, USP8 block 80
O=S(=O)(Nc1cccc(-c2nnc(-c3ccccc3)o2)c1)c1ccccc1F	none
COc1ccc(NC(=O)CN2CC(C)Sc3ccccc32)cc1 (centres undefined)	USP8 block 44
CCN1CCc2nc(NC(=O)COc3ccc(Nc4ccccc4)cc3)sc2C1	USP8 block 79
O=C(Cn1c(=O)n(Cc2ccc(F)cc2)c(=O)c2sccc21)Nc1cccc(Cl)c1	USP17 inh 65
O=C(Oc1cccc(NC2=NS(=O)(=O)c3ccccc32)c1)c1ccc(S(=O)(=O)N2CCCCC2)cc1	USP17 inh 52 (no result: USP30 block)
O=C(OCc1c(F)cccc1Cl)c1c2c(nc3ccccc13)CCC2	USP17 inh 44
COc1ccccc1CNC(=O)CCC(=O)N1CCSc2ccccc21	none
O=C(/C=C/c1ccc(F)cc1)N1CCC(Cc2ccccc2)CC1	USP17 inh 36, USP30 block 51
COc1ccc(NCc2nc3ccccc3n2Cc2ccccc2)cc1	USP17 inh 64, USP8 block 90
CC1=C(c2ccc(F)cc2)S(=O)(=O)NC1=NCC(=O)Nc1ccc(F)cc1F	USP17 inh 36, USP30 block 54
O=C(O)c1ccc(NC(=O)c2ccc(-c3ccccc3)cc2)cc1	none
COc1ccc(-c2cc3n(C)c(C)c(CCC(=O)NCc4ccccc4F)c(=O)n3n2)cc1	none
Cc1c(C(=O)Nc2ccc(Cl)cc2)nnn1-c1ccc(F)cc1	none
CCn1c(=O)c2cc(OC)c(OC)cc2n(CC(=O)c2ccc(OC)c(OC)c2)c1=O	USP30 block 47
O=C(CCCN1C(=O)c2cccc3cccc(c23)C1=O)OCc1ccc(Br)cc1	none (no result: USP30 block)
Cc1cc(-c2nnc(CN3CCOCC3)o2)ccc1[N+](=O)[O-]	none
CCCCc1ccc(NC(=O)c2c(C)c(-c3ccc(C)cc3)nc3ccccc23)cc1	none
COc1ccc(NC(=O)COc2ccc(C(=O)c3ccc(Cl)cc3)cc2)cc1OC	none
O=C(CN(c1ccc(F)cc1)S(=O)(=O)c1ccccc1)N1CCC(Cc2ccccc2)CC1	none
CCOC(=O)c1cc2c(ccn2C)n1CC(=O)N(Cc1ccc(Cl)cc1)c1ccccc1	USP17 inh 43, USP8 block 57
COc1ccc2c(c1)[nH]c1c(=O)n(Cc3cccnc3)cnc12	none
COc1cccc(-c2nc(C(N)=O)c3[nH]c(=O)n(-c4ccc5c(c4)OCO5)c3n2)c1O	USP8 block 31
CN1C(=O)COc2cc(-c3noc(C(=O)NCc4ccccn4)n3)ccc21	none
COc1ccc(C(=O)NCCc2cn3cccc(C)c3n2)c(OC)c1	none
CC(C)(C)c1ccc(S(=O)(=O)Nc2ccc(Cc3ccncc3)cc2)cc1	USP30 block 36
COc1ccc(NC(=O)C2c3ccccc3C(=O)N(C3CCCC3)C2c2cccs2)cc1OC (centres undefined)	USP17 inh 56
Cc1ccccc1CNc1nc(N2CCN(CCO)CC2)nc2c1cnn2C	none
O=C(/C=C/c1ccc(Br)cc1)N1CCc2ccccc2C1	USP17 inh 35
CS(=O)(=O)c1ccc(NC(=O)c2ccc(CSc3ccc(Cl)cc3)cc2)cc1	none
O=C(Cn1ncc2cc([N+](=O)[O-])ccc21)N1CCc2ccccc21	none
COc1ccc(CCNC(=O)CN2CCN(Cc3ccccc3F)C2=O)cc1OC	none
O=C(Nc1nccn1Cc1ccccc1)c1cc(-c2cccc(Cl)c2)on1	USP8 block 80
COc1cc(NC(=O)Cn2c(=O)[nH]c3ccccc3c2=O)cc(OC)c1	USP17 inh 52.9, USP30 block 73.3
